Data from PubChem BioAssay (NCATS).
Results filed as inconclusive are left out. Calls of active or inactive are those of the source. Calls follow the shape of the dose curve; as a rule, active = well fitted curve in the direction sought with a large enough effect; inconclusive = small, poorly fitted or top-dose-only effect, or another doubt; inactive = no such curve, though single readings can be large; an effect the other way counts as inactive or inconclusive.

Columns and labels:
[1] = tested on: SKOV3; experiment: Primary qHTS to identify gynecologic anti-cancer compounds using libraries of approved drugs and bioactive compounds (AID 1345084); details: Gynecologic cancer cell panel viability, ATPlite luminescence, 48 h; series mostly up to 57.5 µM; also: nearly all actives have a fitted effect of over 55% in size
In short: (§1)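 Cells, 1,000 per well, plated 16 h, then exposed 48 h at 37 C to compounds. Viability by ATPlite luminescence after 15 min at room temperature.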

[2] = tested on: Tov-21-G; experiment: as above; details: Gynecologic cancer cell panel viability, ATPlite luminescence, 48 h; series mostly up to 57.5 µM
In short: as §1

[3] = tested on: Tov112D; experiment: as above; details: Gynecologic cancer cell panel viability, ATPlite luminescence, 48 h; series mostly up to 57.5 µM
In short: as §1

[4] = Drug repurposing screens with cells derived from glioblastoma tumor samples (AID 1345199); details: GBM patient neurospheres viability, ATP luminescence, 48 h; also: nearly all actives have a fitted effect of over 40% in size
In short: (§2)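 Four patient lines of CD133+ GBM neurospheres were screened at several concentrations; hits were retested in those lines plus three slower-growing GBM lines, using 48-hour treatment and ATP-based viability.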

[5] = tested on: astro; experiment: as above; details: viability, ATP luminescence, 48 h; series mostly up to 45.9 µM
In short: as §2

[6] = at 45.9 µM (top of the series), tumour line B
[7] = at 45.9 µM (top of the series), tumour line D
[8] = at 46 µM (top of the series), tumour line A
[9] = at 46.1 µM (top of the series), tumour line C
[10] = at 20 µM (top of the series), tumour line C
[11] = at 21.2 µM (top of the series), tumour line B
[12] = at 21.2 µM (top of the series), tumour line D
[13] = at 21.3 µM (top of the series), tumour line A

Measured: activity, negative = cell killing
% is scaled to controls: 0 for no effect and ±100 for the full control effect.

CN[C@@H]1[C@@H](O)[C@@H](O[C@@H]2[C@H](O)[C@H](O[C@H]3OC(CN)=CC[C@H]3N)[C@@H](N)C[C@H]2N)OCC1(C)O (some centres not stated)
inactive: [1] | [2] | [3] | [4]; [6] -0.265% | [4]; [7] 7.79% | [4]; [8] -24.3% | [4]; [9] -7.7% | [5]

O=C(O)c1ccccc1C(=O)Nc1ccc(S(=O)(=O)Nc2nccs2)cc1
inactive: [1] | [2] | [3] | [4]; [6] -6.87% | [4]; [7] -3.34% | [4]; [8] -31.1% | [4]; [9] 1.95% | [5]

CC(=O)Oc1cccc(O)c1
inactive: [1] | [2] | [3] | [4]; [6] -1.54% | [4]; [7] -17.1% | [4]; [8] -23.9% | [4]; [9] -11% | [5]

O=C(Cn1ccnc1[N+](=O)[O-])NCc1ccccc1
inactive: [1] | [2] | [3] | [4]; [6] 4.79% | [4]; [7] 3.98% | [4]; [8] -20.7% | [4]; [9] -17.9% | [5]

CCS(=O)(=O)CCn1c([N+](=O)[O-])cnc1C
inactive: [1] | [2] | [3] | [4]; [10] -12.4% | [4]; [11] -11.3% | [4]; [12] 3.43% | [4]; [13] -20.5% | [5]

Cn1c([N+](=O)[O-])cnc1COC(N)=O
inactive: [1] | [2] | [3] | [4]; [6] -9.55% | [4]; [7] -8.48% | [4]; [8] -18.6% | [4]; [9] -20.8% | [5]

O=c1[nH]cnc2nc[nH]c12
inactive: [1] | [2] | [3] | [4]; [6] -0.606% | [4]; [7] 15.6% | [4]; [8] -28.5% | [4]; [9] -12.9% | [5]

CN[C@@H]1[C@H](O)[C@H](NC)[C@H]2O[C@@]3(O)C(=O)C[C@@H](C)O[C@H]3O[C@@H]2[C@H]1O
inactive: [1] | [2] | [3] | [4]; [10] -1.47% | [4]; [11] -21.3% | [4]; [12] 0.484% | [4]; [13] -6.42% | [5]

Nc1ccncc1N
inactive: [1] | [2] | [3] | [4]; [6] -7.35% | [4]; [7] -6.96% | [4]; [8] -18.3% | [4]; [9] -14.3% | [5]

NC(=O)CCCCC1CCSS1 (configuration not stated)
inactive: [1] | [2] | [3] | [4]; [6] -3.9% | [4]; [7] 6.2% | [4]; [8] -23.7% | [4]; [9] 2.37% | [5]

CC(C)CCCC(C)CCCC(C)CCCCC(C)CCCC(C)CCCC(C)C (configuration not stated)
inactive: [1] | [2] | [3] | [4]; [6] 2.81% | [4]; [7] 2.23% | [4]; [8] -12.7% | [4]; [9] 8.73% | [5]

COc1ccc(NS(=O)(=O)c2ccc(N)cc2)nn1
inactive: [1] | [2] | [3] | [4]; [10] -22.2% | [4]; [11] -14.9% | [4]; [12] -7.76% | [4]; [13] -20.5% | [5]

CCN(CC)CCc1nc(-c2ccccc2)no1
inactive: [1] | [2] | [3] | [4]; [10] -35.3% | [4]; [11] 0.0715% | [4]; [12] 5.97% | [4]; [13] -18.4% | [5]

CCCCC1(COC(=O)CCC(=O)O)C(=O)N(c2ccccc2)N(c2ccccc2)C1=O
inactive: [1] | [2] | [3] | [4]; [10] -5.58% | [4]; [11] -15.2% | [4]; [12] -10.8% | [4]; [13] -29.7% | [5]

O=C(O)CCC(=O)O
inactive: [1] | [2] | [3] | [4]; [6] -11.8% | [4]; [7] -1.31% | [4]; [8] -19% | [4]; [9] 36.7% | [5]

CCc1cccc(CC)c1NC(=O)CN(CC(=O)O)CC(=O)O
inactive: [1] | [2] | [3] | [4]; [10] -11.2% | [4]; [11] -2.25% | [4]; [12] -7.08% | [4]; [13] -26% | [5]

CCCCCCCC(=O)OCC(O)CO (configuration not stated)
inactive: [1] | [2] | [3] | [4]; [6] -0.0604% | [4]; [7] -12.6% | [4]; [8] -23.4% | [4]; [9] -3.44% | [5]

C1CCN2C[C@@H]3C[C@@H](CN4CCCC[C@@H]34)[C@H]2C1
inactive: [1] | [2] | [3] | [4]; [10] 4.02% | [4]; [11] -1.82% | [4]; [12] -18% | [4]; [13] -22% | [5]

CC(C)CCOC(=O)c1ccc(N(C)C)cc1
inactive: [1] | [2] | [3] | [4]; [6] -5.37% | [4]; [7] -2.75% | [4]; [8] -50% | [4]; [9] -13.2% | [5]
